Marburg entry inh – blocks Marburg virus binding to or entry into cells; Marburg virus pseudotyped entry inhibition, cell reporter; Potency, µM (series often up to 37.8 µM), without a hit: at the top dose activity change, negative = inhibition, most hits filed as inhibitors; hit rate 1.8% among 300,000; calls by dose curve; tested in HEK293 cells; also: potency is read from the fitted curve at half-maximal effect; % is scaled to controls: 0 for no effect and ±100 for the full control effect
HCMV antiviral – blocks human cytomegalovirus replication | HFF cells, HCMV-luciferase reporter, 72 h; hits give low values | activity change, negative = inhibition, % at 57.5 µM | hit rate 4.5% among 410,000 | AID 1259415; in the data active = activity change below about -60%; inconclusive = no clear call, values can overlap the other calls; inactive = above about -39%; also: % is scaled to controls: 0 for no effect and ±100 for the full control effect
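Two-dose cell screen: HFF monolayers treated with compounds and infected with luciferase-expressing HCMV at 1 PFU/cell, 72 h at 37C, then lysed for luciferase measurement.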
SARS PLP yeast – SARS-CoV PLP inhibition in yeast; S. cerevisiae expressing SARS-CoV PLpro, growth rescue; Potency, µM (series often up to 32.9 µM), for the others: at the top dose activity, positive = growth rescue, most hits filed as activators; hit rate 0.19% among 330,000; calls by dose curve; also: potency is read from the fitted curve at half-maximal effect; 0% is about no effect; nearly all actives have a fitted effect of over 55% in size
FMDV inh – foot and mouth disease virus antiviral activity | FMDV antiviral cell-based qHTS | Potency, µM (top dose mostly 57.9 µM), for the others: top-dose activity change, negative = inhibition, hits mostly inhibitors | hit rate 1.2% among 410,000; calls by dose curve; tested in HEK293T cells; also: read-out not given here; potency is read from the fitted curve at half-maximal effect; % is scaled to controls: 0 for no effect and ±100 for the full control effect; nearly all actives have a fitted effect of over 45% in size
Lassa entry inh – inhibitors of Lassa virus binding or cell entry; Potency, µM (titrated, usually from 37.9 µM), for the others: at the top dose activity change, negative = inhibition, hits mostly inhibitors; Lassa virus pseudotype entry inhibition, cell reporter; hit rate 1.2% among 300,000; AID 540256; calls by dose curve; tested in HEK293 cells; also: potency is read from the fitted curve at half-maximal effect; % is scaled to controls: 0 for no effect and ±100 for the full control effect; nearly all actives have a fitted effect of over 50% in size
HCV inh – HCV inhibition | Huh7.5.1 HCVcc-Cre infection, luciferase reporter, 44 h | Potency, µM (highest dose often 41.8 µM), without a hit: at the highest dose activity change, negative = inhibition, most hits filed as inhibitors | hit rate 3.4% among 340,000 | AID 651820; active = well fitted inhibition curve with a large enough effect; inconclusive = small, poorly fitted or top-dose-only effect, or another doubt; inactive = no such curve, though single readings can be large or run the other way; also: potency is read from the fitted curve at half-maximal effect; % is scaled to controls: 0 for no effect and ±100 for the full control effect
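HCVcc-Cre virus at an moi near 0.5 was added right after compound to cells cultured 4 h from seeding (1,000 cells/well). Luciferase activity was determined 44 h later, 15 min after substrate addition at RT.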
Starred values were filed as active, the others as inactive; ? = inconclusive; · = not tested or not shown; + = active, no number; ! = a repeat was not active; [ ] = remark or other dose. In the library only some 8% were active in any assay of this set; here they are far more common.

SMILES | Marburg entry inh | HCMV antiviral | SARS PLP yeast | FMDV inh | Lassa entry inh | HCV inh
COc1ccc(C(=O)C2CCCN(Cc3sc(N4CCCC4)nc3Cl)C2)c(OC)c1 (stereo unspecified) | · | -72* | 1% | ? | · | ?
CCOC(=O)C1CCN(CC(=O)Nc2cc(C)c3c(=O)oc4ccccc4c3n2)CC1 | 10%[46.1 µM] | 11 | · | 0% | ? | ·
COc1ccc(-n2cnnc2SCC(=O)Nc2cc(C(C)(C)C)nn2-c2ccccc2)cc1 | -4% | -96* | 9% | 0% | -14% | -3%
CCN(CC)S(=O)(=O)c1ccc(-c2nnc(SCC(=O)N3c4ccccc4CC3C)n2CC)cc1 (stereo unspecified) | ? | ? | 21% | 20µM* | ? | ?
COCCCNS(=O)(=O)c1cc(-c2onc(C)c2C)ccc1OC | · | -10 | · | 74% | 16%[46.1 µM] | ·
O=C(c1cccs1)N1CCN(c2nc3ccccc3s2)CC1 | · | -36 | -2% | ? | · | -12%
Cc1nc(Cl)c(C(=O)NC(=O)NCc2ccccc2)c(C)c1Cl | -12% | 11 | 15% | -16% | ? | -10%
Cc1cc(N2CCCC2)c(F)cc1/C=C\[N+](=O)[O-] | -11%[46.1 µM] | -4 | 11% | 22µM* | ? | 5%
COc1cc(NC(=O)CN(C)S(=O)(=O)c2ccc3c(c2)CC(C)N3C(C)=O)cc(OC)c1 (stereo unspecified) | · | -26 | 3% | ? | · | ?
COc1ccc(S(=O)(=O)N2CCCOC2CNC(=O)C(=O)NCCCN2CCOCC2)cc1C (stereo unspecified) | -10% | -12 | -8% | -3% | -17% | -4%
O=c1c(C=Nc2ccc(Oc3ccccc3)cc2)c[nH]n1-c1cccc(Cl)n1 | -18% | -65* | 0% | -25% | ? | 16%
Cc1ccc(S(=O)(=O)N(CC(=O)Nc2ccc(Cl)c([N+](=O)[O-])c2)C2CCCCC2)cc1 | ? | -77* | 0% | 19% | ? | ?
Cc1csc2ncnc(NC3CCN(Cc4ccccc4)CC3)c12 | 10µM* | ? | 0% | -22% | -22%[46.1 µM] | 1.8µM*
CCOC(=O)C(=O)Nc1cc(C)on1 | -2%[46.1 µM] | 20 | 1% | -16% | -12% | 10%
Cc1nc2sccn2c1CN1CCOc2ccc(CN3CCN(c4ccc(F)cc4)CC3)cc2C1 | · | · | · | 8.9µM* | · | ·
COc1ccc(NC(=O)CCN2CCN(c3cccc(Cl)c3)CC2)cc1 | ? | -10 | · | -10% | ? | ·
Cc1ccc(NC(=O)C2CCN(S(=O)(=O)c3ccc4c(c3)OCCCO4)CC2)nc1 | -12% | -63* | 5% | ? | -2%[46.1 µM] | ?
CS(=O)(=O)CCNCc1ccc(-c2ccc3ncnc(Nc4ccc(OCc5ccccc5)cc4)c3c2)o1 | · | · | · | · | 16µM* | ·
CC1CC[C@@]2(OC1)OC1C(O)C3C4CC[C@H]5CC(O[C@@H]6O[C@@H](CO)[C@H](OC7OC(CO)C(O)C(OC8OCC(O)C(O)[C@H]8O)[C@@H]7O[C@@H]7OC(CO)[C@H](O)[C@@H](O[C@@H]8OC(CO)C(O)C(O)C8O)C7O)C(O)C6O)C(O)C[C@]5(C)C4CC[C@]3(C)C1C2C (stereo partly specified) | · | · | · | 35µM* | · | ·
COc1cccc(Nc2ccc(N3CCCCC3)cc2)c1OC | · | -99* | 17% | 26% | · | ·
CCN(CC)c1nc(-c2ccccc2)ncc1S(=O)(=O)c1ccc(C)cc1 | · | 6 | -5% | -9% | · | 7.1µM*
C/C(=N/Nc1ccc([N+](=O)[O-])cc1)c1ccc(C)cc1C | -46% | -63* | -2% | 16% | -15% | ?
CCc1ccc2oc(C(=O)N3CCN(c4ccc(OC)cc4)CC3)cc(=O)c2c1 | ? | -63* | 0% | ? | ? | ?
CCN(CC)S(=O)(=O)c1ccc(NC(=O)c2ccc(Cl)nc2)cc1 | 0%[46.1 µM] | -62* | 0% | -27% | 8% | -22%
COC(=O)C1CCN(CC(=O)NC(=O)NC2CCCCC2)CC1 | ? | -98* | 0% | -2% | 2%[46.1 µM] | 15%
SMILES | Marburg entry inh | HCMV antiviral | SARS PLP yeast | FMDV inh | Lassa entry inh | HCV inh
COc1ccc(OC)c(Nc2cc(C)nc3ccc(C)cc23)c1 | ? | -13 | · | ? | ? | 22µM*
COc1ccc(Cc2nnc(Cl)c3ccccc23)cc1OC | · | 82 | 0% | 2% | · | 7%
CN1CCN(S(=O)(=O)c2cccc(C(=O)Nc3sc4c(c3-c3nc5ccccc5[nH]3)CCCC4)c2)CC1 | 16µM* | 66 | -23% | 25% | 1% | 3.5µM*
Cc1ccc(N/C=C/C(=O)c2cccs2)cc1 | · | 13 | -1% | -51% | · | -2%
C=CCSc1nsc(NC(=O)Nc2ccc(F)cc2)n1 | ? | -103* | -23% | -28% | ? | 22µM*
Cc1cc(S(=O)(=O)N2CC(=O)N(CCc3ccccc3)C(=O)C2)ccc1F | 3% | -89* | 1% | 9% | -3% | 6%
S=C(NCc1cccs1)Nc1ccccc1Cl | 0% | -33 | 1% | 38% | -2% | 12%
CC(C)NC(=O)c1nnc2n1CCN(Cc1ccc(Cl)c(F)c1)C2 | · | -1 | · | · | · | ·
C[C@H]1CN([C@@H](C)CO)C(=O)c2cc(NC(=O)C3CCCCC3)ccc2O[C@H]1CN(C)C(=O)Nc1ccc2c(c1)OCO2 | · | 21 | 2% | -15% | · | 1µM*
Cn1cnc(S(=O)(=O)N[C@H]2CC[C@@]34CCCN3C(=O)CCC[C@H]4[C@H]2Cc2ccccc2)c1 | · | 7 | · | · | · | ·
Cc1cc(C)c(/C=N/n2c(C)cc(C)c(C#N)c2=O)c(C)c1 | ? | -17 | 4% | 7% | -11% | -19%
Cc1ccc(OCCOCCn2c(-c3ccc(Cl)cc3)nc3ccccc3c2=O)cc1 | 2%[46.1 µM] | 8 | · | -20% | -8%[46.1 µM] | ·
O=C(C[C@H]1C/C=C\CCC(=O)OC[C@H]2CCCN2C1=O)NCCO | · | -6 | 1% | -24% | · | 17%
CC(NCc1ccccc1Cl)C(O)c1ccccc1 (stereo unspecified) | -8% | 16 | 3% | · | ? | 5%
Cc1ccc([C@H]2C[C@H](c3cccs3)n3nc(N)nc3N2)cc1 | 5% | · | · | · | · | ·
CC1CCCC(NC(=O)NC(=O)COC(=O)C2=NN(c3ccccc3)C(=O)CC2)C1C (stereo unspecified) | · | 0 | -6% | -7% | · | -6%
CCCOc1ccc(-c2cn3ccccc3n2)cc1 | · | -64* | -19% | -54% | · | ?
COc1ccc(Cn2c(C(=O)O)c(CNC3CCCCCC3)c3ccc(OC)cc32)cc1 | · | -100* | · | -3% | 3%[46.1 µM] | ·
COCCCNC(=O)c1cc(Sc2ccc(F)cc2)nc2ccccc12 | -15% | -61* | 13% | -21% | -8% | ?
COc1ccccc1NS(=O)(=O)c1cc(NC(=O)CC(C)(C)C)ccc1N1CCOCC1 | ? | ? | 1% | 56% | -27% | ?
NC(=O)C1CCN(C(=O)NC2CC(=O)N(c3ccc4c(c3)OCCO4)C2)CC1 (stereo unspecified) | 6% | -17 | 2% | -2% | 12% | 5%
Cc1csc(NC(=O)c2ccccc2[N+](=O)[O-])n1 | 9% | 33 | -2% | -2% | -3% | 0%
CCN(CC)S(=O)(=O)c1ccc(NC=C(C#N)C#N)cc1 | 4%[46.1 µM] | ? | 1% | ? | 11% | 6%
Cc1cc(N2CCN(Cc3nc(-c4ccc(F)cc4)oc3C)CC2)cc(C)n1 | · | ? | 0% | -24% | · | ?
COc1ccc2c(C#N)c3ccccn3c2c1 | · | ? | -1% | 20% | · | 3.2µM*
O=C(O)c1ccc2c(c1)-c1cc(C(=O)O)ccc1S2(=O)=O | · | -21 | 3% | -14% | · | 5%
